GoLoco inh red: qHTS Assay for Inhibitors of RGS12 GoLoco Motif Activity (Red Fluorophore) | Gai1:RGS12 GoLoco peptide FP, rhodamine, 10 min | Potency, µM (top dose mostly 61.6 µM), for inactives: at the top dose activity, negative = inhibition, usual class: inhibitors | 230,000 compounds, 0.44% hits | AID 880, 2007; active = well fitted inhibition curve with a large enough effect, not every such curve was filed as active; inactive = no such curve, though single readings can be large or run the other way; also: potency is read from the fitted curve at half-maximal effect; % is scaled to controls: 0 for no effect and ±100 for the full control effect; nearly all actives have a fitted effect of over 30% in size
Target sequence (P63096 whole entry, looked up): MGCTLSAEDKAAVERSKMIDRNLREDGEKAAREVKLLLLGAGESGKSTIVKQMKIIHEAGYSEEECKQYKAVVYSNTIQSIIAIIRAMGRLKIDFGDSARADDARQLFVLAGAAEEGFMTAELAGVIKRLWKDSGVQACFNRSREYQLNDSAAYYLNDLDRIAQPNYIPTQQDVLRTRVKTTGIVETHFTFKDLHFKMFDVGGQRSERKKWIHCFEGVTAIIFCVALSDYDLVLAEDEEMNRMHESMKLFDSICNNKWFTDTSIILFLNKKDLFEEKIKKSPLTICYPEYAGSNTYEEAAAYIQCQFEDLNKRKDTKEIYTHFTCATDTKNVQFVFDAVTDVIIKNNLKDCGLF
JMJD2E inh: qHTS Assay for Inhibitors of Human Jumonji Domain Containing 2E (JMJD2E); AID 2147, 2009; 230,000 compounds, 1.6% hits; JMJD2E catalytic domain, FDH-coupled NADH fluorescence (FDH is formaldehyde dehydrogenase); Potency, µM (titrated, usually from 57.1 µM), without a hit: at the top dose activity change, negative = inhibition, hits mostly inhibitors; Lysine-specific demethylase 4E (Homo sapiens), B2RXH2; active = well fitted inhibition curve with a large enough effect, not every such curve was filed as active; inconclusive = small, poorly fitted or top-dose-only effect, or another doubt; inactive = no such curve, though single readings can be large or run the other way;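 also: potency is read from the fitted curve at half-maximal effect; 0% = wells with enzyme and -100% = buffer wells without enzyme; nearly all actives have a fitted effect of over 50% in size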
HTT aggregate: qHTS Multiplex Assay to Identify Dual Action Probes in a Cell Model of Huntington: Aggregate Formation (GFP); PC12 HttQ103-GFP aggregates, Acumen cytometry, 40 h; Potency, µM (series often up to 46.1 µM), inactives show at the highest dose activity change, negative = inhibition, usual class: inhibitors; 220,000 compounds, 1.1% hits; AID 1688, 2009; also: potency is read from the fitted curve at half-maximal effect; % is scaled to controls: 0 for no effect and ±100 for the full control effect; nearly all actives have a fitted effect of over 60% in size
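Multiplexed with ATP-based cell death, this channel scores GFP aggregates in PC12 cells expressing inducible HTTex1-Q103-GFP. Induction used 100 nM tebufenozide; compounds were tested in concentration series.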
VDR inh: Inhibitors of the vitamin D receptor (VDR): qHTS. AID 504847, 2011. VDR-SRC2-3 peptide fluorescence polarization, 2 h. Potency, µM, inactives show max response, negative = inhibition, hits mostly inhibitors. 400,000 compounds, 0.93% hits. Vitamin D3 receptor (Homo sapiens), P11473; also: potency is read from the fitted curve at half-maximal effect; % is scaled to controls: 0 for no effect and ±100 for the full control effect
Target sequence (P11473 whole entry, looked up): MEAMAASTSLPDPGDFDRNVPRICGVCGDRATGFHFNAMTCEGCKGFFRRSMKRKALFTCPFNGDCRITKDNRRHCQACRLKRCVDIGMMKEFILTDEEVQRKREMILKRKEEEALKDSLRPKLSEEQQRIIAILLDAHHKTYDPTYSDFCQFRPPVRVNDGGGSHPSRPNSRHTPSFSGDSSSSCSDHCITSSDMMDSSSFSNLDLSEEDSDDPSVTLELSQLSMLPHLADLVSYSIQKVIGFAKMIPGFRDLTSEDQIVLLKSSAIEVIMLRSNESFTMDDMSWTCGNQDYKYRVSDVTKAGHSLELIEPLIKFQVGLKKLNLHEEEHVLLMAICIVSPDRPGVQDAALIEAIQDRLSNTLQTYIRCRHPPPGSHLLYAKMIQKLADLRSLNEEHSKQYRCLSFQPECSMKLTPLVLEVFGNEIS
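Compounds are added to VDR with labelled SRC2-3 coactivator peptide and held 2 h at room temperature. Inhibition of the VDR–peptide interaction is then read as a change in fluorescence polarization.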
FBPA coupling cs: qHTS Assay for Inhibitors of Fructose-1,6-bisphosphate Aldolase from Giardia Lamblia: Coupling assay counterscreen | 290,000 compounds, 0.67% hits | activity change, negative = inhibition, % at 58.2 µM, hits read low | coupling enzyme system counterscreen, AmpLite Red fluorescence; in the data active = activity change below about -30%; also: % is scaled to controls: 0 for no effect and ±100 for the full control effect
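Final compound at 57.5 uM, incubated 10 min at RT with coupling enzyme reagent (glyceraldehyde-3-phosphate), then 20 min with substrate and AmpLite Red detection. Fluorescence read at 525/598 nm; tests interference with the coupling assay, not aldolase inhibition.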
HTT ATP protect: qHTS Multiplex Assay to Identify Dual Action Probes in a Cell Model of Huntington: Cytoprotection (ATP). PC12 HTT-Q103 induced, cytoprotection, ATP luminescence, 40 h. Potency, µM (top dose mostly 56.4 µM), for the others: cytoprotection (ATP increase), hits mostly activators. 230,000 compounds, 0.14% hits; also: potency is read from the fitted curve at half-maximal effect; % of control where 0% means no effect; nearly all actives have a fitted effect of over 45% in size
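Compounds added alongside 100 nM tebufenozide, which induces toxic Q103 huntingtin exon 1-GFP in stable PC12 cells; surviving cells quantified by luminescent ATP measurement. Medium: phenol red-free DMEM, 5% equine and 5% calf serum.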
VDR confirm: qHTS for Inhibitors of the vitamin D receptor (VDR): Hit Validation in Primary Screen; shares compounds with VDR inh; VDR-coactivator inhibition assay, qHTS confirmation; Potency, µM, actives largely listed as inhibitors; 840 compounds, 89% hits; also: potency is read from the fitted curve at half-maximal effect
VDR FP fluor: qHTS for Inhibitors of the vitamin D receptor (VDR): Hit Validation using a Fluorescein Assay; shares compounds with VDR inh; VDR-coactivator binding, fluorescein fluorescence polarization; Potency, µM (titrated, usually from 57.1 µM), for inactives: top-dose activity change, negative = inhibition, hits mostly inhibitors; 840 compounds, 48% hits; also: potency is read from the fitted curve at half-maximal effect
VDR bla: qHTS for Inhibitors of the vitamin D receptor (VDR): Hit Validation using a Beta-Lactamase Assay. VDR beta-lactamase reporter cells, FRET ratio; cells co-treated with VDR agonist LG190178. Potency, µM (top dose mostly 46.1 µM), for inactives: top-dose activity change, negative = inhibition, hits mostly inhibitors. shares compounds with VDR inh. 840 compounds, 23% hits; also: potency is read from the fitted curve at half-maximal effect; % is scaled to controls: 0 for no effect and ±100 for the full control effect
VDR viability: qHTS for Inhibitors of the vitamin D receptor (VDR): Hit Validation using a Cytotoxicity Assay; cytotoxicity counter-screen, cell viability, qHTS; Potency, µM (top dose mostly 48.3 µM), without a hit: at the top dose activity change, negative = cytotoxicity, usual class: cytotoxic; AID 602204, 2012; 840 compounds, 18% hits; shares compounds with VDR inh;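 also: potency is read from the fitted curve at half-maximal effect; plate controls were DMSO for no effect and high-concentration cycloheximide for full effect; nearly all actives have a fitted effect of over 75% in size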
Numbers without * were called inactive; ? = inconclusive; . = not tested or not shown; [ ] = dose if it differs, or a comment. Shown are actives, neighbours in structure and some others; about 2.3% of the full set was active somewhere. Unless noted, calls follow the shape of the dose curve; as a rule, active = well fitted curve in the direction sought with a large enough effect; inconclusive = small, poorly fitted or top-dose-only effect, or another doubt; inactive = no such curve, though single readings can be large; an effect the other way counts as inactive or inconclusive.

SMILES	GoLoco inh red	JMJD2E inh	HTT aggregate	VDR inh	FBPA coupling cs	HTT ATP protect	VDR confirm	VDR FP fluor	VDR bla	VDR viability
Cc1c(Cl)cccc1NC(=O)CSc1ncnc2c1sc1ccccc12	.	.	.	12%	.	.	.	.	.	.
Cc1ccc(O)c(NC(=O)CCS(=O)(=O)c2nc(-c3cccs3)cc(C(F)(F)F)n2)c1	.	.	.	20µM*	.	.	4.5*	7.9µM*	?	?
Cc1ccc2nc(/C(C#N)=C\c3ccc(N4CCOCC4)o3)[nH]c2c1	149%	-6%	?	-12%	0	-25%[10 µM]	.	.	.	.
Cc1[nH]n(-c2ncc(-c3ccc(Cl)cc3)s2)c(=O)c1C(c1ccc(Cl)cc1)C(C#N)C#N (stereo unspecified)	14%	?	?	50µM*	3	-8%[10 µM]	8.4*	7.9µM*	14%	-6%
Cc1ccc(C(=O)NNC(=O)c2ccncc2)cc1C	.	.	.	10%	0	.	.	.	.	.
CC(C)(C)n1nnnc1C(c1ccc(F)cc1)N(Cc1ccc(F)cc1)Cc1ccco1 (stereo unspecified)	9%	-5%	?	11%	-2	3%[10 µM]	.	.	.	.
COc1cc(C(=O)c2nccc3cc(OC)c(OC)cc23)c([N+](=O)[O-])cc1OC	-6%	-20%	14%	-22%	-8	.	.	.	.	.
O=C(CCN1CCN(c2ccccc2F)CC1)c1ccc(Br)cc1	.	25µM*	8%	18µM*	3	-31%	17*	?	?	?
O=C(ONC1=NCCCCC1)c1ccc(Cl)cc1	-2%	5%	2%	-4%	-3	16%	.	.	.	.
COc1cccc(/C=C/c2[nH]c(=O)[nH]c(=O)c2[N+](=O)[O-])c1O	.	.	.	22µM*	10	.	21*	?	14%	24%
O=C1NN(c2ccccc2)C(=O)/C1=C/c1ccc(Sc2ccc(Cl)cc2)o1	5%	-11%	4%[9.22 µM]	79µM*	-1	-1%[10 µM]	?	?	-5%	.
O=C(Oc1ccccc1/C=C\C(=O)c1cc2ccccc2o1)c1cccc(F)c1	34%	-1%	?	28µM*	-4	8%[10 µM]	11*	?	?	?
Cc1nc2c(=O)[nH]c(=S)n(C)c2nc1C	-10%	3%	3%	50µM*	-4	.	15*	?	-6%	?
CCCCCCCCCCCCCCCCCCOC[C@@H](COP(=O)([O-])OCC[N+](C)(C)C)OC	.	.	.	.	.	-22%[1.9 µM]	.	.	.	.
COc1ccc(C(=O)NCc2cnn(C)c2C)cc1OC1CCN(C(C)C)CC1	.	.	.	0%	1	.	.	.	.	.
O=C(/C=C/c1ccc(Cl)cc1)c1cccnc1	13%	5%	15%[9.22 µM]	25µM*	2	-29%	6*	5.6µM*	23%	7%
CC(=O)c1ccc(NS(=O)(=O)c2ccc(-n3cccn3)cc2)cc1	.	.	.	12%	.	.	.	.	.	.
COc1cccc(C(=O)C(C#N)=C(SC)SC)c1	-8%	1%	4%[9.22 µM]	40µM*	1	-34%[10 µM]	11*	?	?	13µM*
Cc1cccc(NC(c2ccc(O)cc2)c2ccc3ccc(C)nc3c2O)n1 (stereo unspecified)	-10%	?	40%	45µM*	-8	14%	11*	?	26%	0%
O=C(CCCSc1ccc(Cl)cc1)Nc1cc(S(=O)(=O)N2CCOCC2)ccc1O	.	.	.	?	.	.	4*	3.2µM*	-6%	-9%
FC(F)(F)c1ccccc1-c1cncnc1-n1ccnc1	2%	.	.	-4%	2	6%	.	.	.	.
COc1cccc(N2CCN(C(=O)c3cc4c(s3)-c3c(C)cccc3OC4)CC2)c1	.	.	.	-13%	.	.	.	.	.	.
COc1ccc(C(=O)N/N=C/c2ccc(OC)c(COc3ccc(F)cc3F)c2)cc1	.	.	.	2%	-4	.	.	.	.	.
CC1=NOC(=O)/C1=C\c1ccc(-c2cc(Cl)ccc2Cl)o1	-12%	-8%	-1%	20µM*	-3	6%[10 µM]	3*	?	?	?
Cc1ccc(/C(O)=C2/C(=O)C(=O)OC2c2ccc(Cl)cc2)cc1 (stereo unspecified)	-5%	-4%	9%	?	21	16%	11*	10µM*	-1%	15%
SMILES	GoLoco inh red	JMJD2E inh	HTT aggregate	VDR inh	FBPA coupling cs	HTT ATP protect	VDR confirm	VDR FP fluor	VDR bla	VDR viability
O=C(c1ccccc1)c1ccc2nc[nH]c2c1	-5%	?	?	2%	0	0%[10 µM]	.	.	.	.
COc1ccc(C(=O)c2ccc(C)cc2)c(OC)c1OC	.	.	.	-15%	.	.	.	.	.	.
COc1cc(OC)c(Nc2c3c(nc4nc(-c5cccs5)nn24)CCCC3)cc1Cl	.	.	.	0%	.	.	.	.	.	.
CCC1C/C(=C\c2cccnc2)C(=O)/C(=C/c2cccnc2)C1 (stereo unspecified)	3%	0%	22µM*	22µM*	-1	-37%[10 µM]	5.3*	3.5µM*	5.8µM*	21µM*
CC(C)NC(=O)CC(=O)Nc1ccc2nc3n(c(=O)c2c1)CCCCC3	.	.	.	-19%	.	.	.	.	.	.
O=C(CS(=O)(=O)c1cccc2nsnc12)N1CCN(c2ccccc2F)CC1	.	.	.	-5%	.	.	.	.	.	.

Bioassay records deposited in PubChem by National Center for Advancing Translational Sciences (NCATS).
